From the supplement of paper PMC12494721
Where a name gives a salt, the structure may show the parent alone.

Experiments:
Settings in all cases: incubation time: 27 h, anaerobic, 37 °C;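 for the amine columns active = adjusted P below 0.05 in both replicates with a change the same way and a mean fold change under 0.8 or over 1.25; inactive = the rest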
[1] = system: Clostridium sporogenes DSM 1664; assay: growth (OD595) fold change vs plate DMSO controls (fold change (ratio)); higher = more growth
Procedure, shortened: (§1)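 The measure reported is growth, taken as fold change against the median of DMSO controls on the same plate. Anaerobic mGAM cultures in 96-well plates (27 h, 37 °C) were read at 595 nm, blank-subtracted, corrected for compound background using 20 µM compound solutions in water, and multiplied by a calibration factor of 5 to give OD. Any fold change above 1.5 became NA, and 2 biological replicates were averaged.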

Escherichia coli IAI1 [2] = assay: as above
Procedure, shortened: as §1

[3] = system: Klebsiella aerogenes DSM 30053; assay: as above
Procedure, shortened: as §1

[4] = system: Ruminococcus gnavus DSM 108212; assay: as above
Procedure, shortened: as §1

[5] = system: Klebsiella aerogenes DSM 30053; assay: fold change of Histamine concentration vs plate DMSO controls (fold change (ratio)); higher = more amine produced, active = hit call of the paper (significant change in both replicates, either direction)
Procedure, shortened: (§2)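 Extracts of whole anaerobic mGAM cultures were analysed for amines by LC–triple-quadrupole MS with dynamic MRM and external calibration curves, with drift corrected within batch. Four gut strains were grown at 37 °C for 27 h in 80 µL wells with compounds at 20 µM final, sweeteners at 50 µM final. Each value expresses fold change over plate DMSO controls. The average of 2 biological replicates is shown.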

[6] = system: Clostridium sporogenes DSM 1664; assay: fold change of Tryptamine concentration vs plate DMSO controls (fold change (ratio)); higher = more amine produced, active = hit call of the paper (significant change in both replicates, either direction)
Procedure, shortened: as §2

[7] = system: Ruminococcus gnavus DSM 108212; assay: as above
Procedure, shortened: as §2

Escherichia coli IAI1 [8] = assay: fold change of Putrescine concentration vs plate DMSO controls (fold change (ratio)); higher = more amine produced, active = hit call of the paper (significant change in both replicates, either direction)
Procedure, shortened: as §2

[9] = system: Klebsiella aerogenes DSM 30053; assay: as above
Procedure, shortened: as §2

Escherichia coli IAI1 [10] = assay: fold change of Cadaverine concentration vs plate DMSO controls (fold change (ratio)); higher = more amine produced, active = hit call of the paper (significant change in both replicates, either direction)
Procedure, shortened: as §2

[11] = system: Klebsiella aerogenes DSM 30053; assay: as above
Procedure, shortened: as §2

[12] = system: Ruminococcus gnavus DSM 108212; assay: fold change of 2-Phenylethylamine concentration vs plate DMSO controls (fold change (ratio)); higher = more amine produced, active = hit call of the paper (significant change in both replicates, either direction)
Procedure, shortened: as §2

With Cc1cc(-c2ccccc2)nnc1NCCN1CCOCC1 [Minaprine dihydrochloride] (20 µM) the growth [1] was 1.21, the growth (Escherichia coli IAI1 [2]) was 0.985 and the growth [3] was 0.972. The growth [4] was 1.16, the “fold change of Histamine concentration” value [5] was 0.939 (inactive) and the “fold change of Tryptamine concentration” value [6] was 1.01 (inactive). For the same molecule, the “fold change of Tryptamine concentration” value [7] was 0.991 (inactive), the “fold change of Putrescine concentration” value (Escherichia coli IAI1 [8]) was 0.963 (inactive) and the “fold change of Putrescine concentration” value [9] was 0.998 (inactive). For the same molecule, the “fold change of Cadaverine concentration” value (Escherichia coli IAI1 [10]) was 1.01 (inactive), the “fold change of Cadaverine concentration” value [11] was 1 (inactive) and the “fold change of 2-Phenylethylamine concentration” value [12] was 0.955 (inactive).

Work on CCCNCC(O)COc1ccccc1C(=O)CCc1ccccc1 (configuration not stated) [Propafenone hydrochloride] (20 µM) yielded a growth [1] of 1.01, a growth (Escherichia coli IAI1 [2]) of 0.96 and a growth [3] of 1.12. The growth [4] was 0.759, the “fold change of Histamine concentration” value [5] was 0.848 (inactive) and the “fold change of Tryptamine concentration” value [6] was 1.01 (inactive). The “fold change of Tryptamine concentration” value [7] was 1.03 (inactive), the “fold change of Putrescine concentration” value (Escherichia coli IAI1 [8]) was 0.987 (inactive) and the “fold change of Putrescine concentration” value [9] was 0.99 (inactive). The “fold change of Cadaverine concentration” value (Escherichia coli IAI1 [10]) was 1.05 (inactive), the “fold change of Cadaverine concentration” value [11] was 1.02 (inactive) and the “fold change of 2-Phenylethylamine concentration” value [12] was 1.06 (inactive).

NC[C@@H]1O[C@H](O[C@H]2[C@@H](O)[C@H](O[C@@H]3[C@@H](O)[C@H](N)C[C@H](N)[C@H]3O[C@H]3O[C@H](CO)[C@@H](O)[C@H](O)[C@H]3N)O[C@@H]2CO)[C@H](N)[C@@H](O)[C@@H]1O [Paromomycin sulfate] (20 µM) showed a growth [1] of 1.06, a growth (Escherichia coli IAI1 [2]) of 0.996 and a growth [3] of 0.975. For the same molecule, the growth [4] was 0.984, the “fold change of Histamine concentration” value [5] was 0.994 (inactive) and the “fold change of Tryptamine concentration” value [6] was 1.03 (inactive). The “fold change of Tryptamine concentration” value [7] was 0.999 (inactive), the “fold change of Putrescine concentration” value (Escherichia coli IAI1 [8]) was 1.01 (inactive) and the “fold change of Putrescine concentration” value [9] was 1 (inactive). For the same molecule, the “fold change of Cadaverine concentration” value (Escherichia coli IAI1 [10]) was 0.972 (inactive), the “fold change of Cadaverine concentration” value [11] was 0.981 (inactive) and the “fold change of 2-Phenylethylamine concentration” value [12] was 0.987 (inactive).

CC(=O)O[C@H]1C[C@@H]2CC[C@@H]3[C@H](CC[C@@]4(C)[C@H]3C[C@H]([N+]3(C)CCCCC3)[C@@H]4OC(C)=O)[C@@]2(C)C[C@@H]1N1CCCCC1 [Vecuronium bromide] (20 µM) gave a growth [1] of 0.99, a growth (Escherichia coli IAI1 [2]) of 0.99 and a growth [3] of 1.01. The growth [4] was 0.872, the “fold change of Histamine concentration” value [5] was 1.04 (inactive) and the “fold change of Tryptamine concentration” value [6] was 1.01 (inactive). For the same molecule, the “fold change of Tryptamine concentration” value [7] was 0.967 (inactive), the “fold change of Putrescine concentration” value (Escherichia coli IAI1 [8]) was 0.872 (inactive) and the “fold change of Putrescine concentration” value [9] was 1 (inactive). For the same molecule, the “fold change of Cadaverine concentration” value (Escherichia coli IAI1 [10]) was 0.992 (inactive), the “fold change of Cadaverine concentration” value [11] was 0.992 (inactive) and the “fold change of 2-Phenylethylamine concentration” value [12] was 1.03 (inactive).

In the case of Nc1nc(O)c2ncn(CCC(CO)CO)c2n1 [Penciclovir] (20 µM), the growth [1] is reported as 1.11, the growth (Escherichia coli IAI1 [2]) is reported as 1.12 and the growth [3] is reported as 1.06. The growth [4] was 1.14, the “fold change of Histamine concentration” value [5] was 0.824 (inactive) and the “fold change of Tryptamine concentration” value [6] was 1.07 (inactive). For the same molecule, the “fold change of Tryptamine concentration” value [7] was 1.08 (inactive), the “fold change of Putrescine concentration” value (Escherichia coli IAI1 [8]) was 1.08 (inactive) and the “fold change of Putrescine concentration” value [9] was 0.962 (inactive). For the same molecule, the “fold change of Cadaverine concentration” value (Escherichia coli IAI1 [10]) was 0.996 (inactive), the “fold change of Cadaverine concentration” value [11] was 1.02 (inactive) and the “fold change of 2-Phenylethylamine concentration” value [12] was 1.12 (inactive).

Molecule Cc1cc(N)c2ccccc2[n+]1CCCCCCCCCC[n+]1c(C)cc(N)c2ccccc21 [Dequalinium dichloride] (20 µM) has a growth [1] of 0.993, a growth (Escherichia coli IAI1 [2]) of 0.99 and a growth [3] of 1.11. For the same molecule, the growth [4] was 0.565, the “fold change of Histamine concentration” value [5] was 0.873 (inactive) and the “fold change of Tryptamine concentration” value [6] was 0.951 (inactive). For the same molecule, the “fold change of Tryptamine concentration” value [7] was 0.896 (inactive), the “fold change of Putrescine concentration” value (Escherichia coli IAI1 [8]) was 0.933 (inactive) and the “fold change of Putrescine concentration” value [9] was 1 (inactive). For the same molecule, the “fold change of Cadaverine concentration” value (Escherichia coli IAI1 [10]) was 0.968 (inactive), the “fold change of Cadaverine concentration” value [11] was 1.01 (inactive) and the “fold change of 2-Phenylethylamine concentration” value [12] was 0.921 (inactive).

CCCCNC(=O)NS(=O)(=O)c1ccc(C)cc1 [Tolbutamide] (20 µM) was tested, and the growth [1] was 0.926, the growth (Escherichia coli IAI1 [2]) was 0.985 and the growth [3] was 0.957. For the same molecule, the growth [4] was 0.746, the “fold change of Histamine concentration” value [5] was 1.04 (inactive) and the “fold change of Tryptamine concentration” value [6] was 1.02 (inactive). For the same molecule, the “fold change of Tryptamine concentration” value [7] was 1.01 (inactive), the “fold change of Putrescine concentration” value (Escherichia coli IAI1 [8]) was 0.978 (inactive) and the “fold change of Putrescine concentration” value [9] was 0.988 (inactive). The “fold change of Cadaverine concentration” value (Escherichia coli IAI1 [10]) was 1 (inactive), the “fold change of Cadaverine concentration” value [11] was 1 (inactive) and the “fold change of 2-Phenylethylamine concentration” value [12] was 1.04 (inactive).

For CN[C@@H]1[C@H](O[C@H]2[C@H](O[C@H]3[C@H](O)[C@@H](O)[C@H](NC(=N)N)[C@@H](O)[C@@H]3NC(=N)N)O[C@@H](C)[C@]2(O)CO)O[C@@H](CO)[C@H](O)[C@H]1O [Dihydrostreptomycin sulfate] (20 µM), the growth [1] was 1.08, the growth (Escherichia coli IAI1 [2]) was 0.98 and the growth [3] was 0.92. The growth [4] was 0.933, the “fold change of Histamine concentration” value [5] was 0.704 (inactive) and the “fold change of Tryptamine concentration” value [6] was 1.25 (inactive). The “fold change of Tryptamine concentration” value [7] was 0.984 (inactive), the “fold change of Putrescine concentration” value (Escherichia coli IAI1 [8]) was 0.958 (inactive) and the “fold change of Putrescine concentration” value [9] was 0.922 (inactive). For the same molecule, the “fold change of Cadaverine concentration” value (Escherichia coli IAI1 [10]) was 1.01 (inactive), the “fold change of Cadaverine concentration” value [11] was 0.993 (inactive) and the “fold change of 2-Phenylethylamine concentration” value [12] was 0.991 (inactive).

In the case of NC(N)=Nc1nc(CSCC/C(N)=N/S(N)(=O)=O)cs1 [Famotidine] (20 µM), the growth [1] is reported as 0.878, the growth (Escherichia coli IAI1 [2]) is reported as 0.928 and the growth [3] is reported as 0.855. The growth [4] was 0.824, the “fold change of Histamine concentration” value [5] was 1.04 (inactive) and the “fold change of Tryptamine concentration” value [6] was 1.02 (inactive). For the same molecule, the “fold change of Tryptamine concentration” value [7] was 1.03 (inactive), the “fold change of Putrescine concentration” value (Escherichia coli IAI1 [8]) was 1.03 (inactive) and the “fold change of Putrescine concentration” value [9] was 0.999 (inactive). For the same molecule, the “fold change of Cadaverine concentration” value (Escherichia coli IAI1 [10]) was 0.975 (inactive), the “fold change of Cadaverine concentration” value [11] was 0.99 (inactive) and the “fold change of 2-Phenylethylamine concentration” value [12] was 1.07 (inactive).

In the case of Cc1c(O)cccc1C(=O)N[C@@H](CSc1ccccc1)[C@H](O)CN1C[C@H]2CCCC[C@H]2C[C@H]1C(=O)NC(C)(C)C [Nelfinavir mesylate] (20 µM), the growth [1] is reported as 1.07, the growth (Escherichia coli IAI1 [2]) is reported as 1.09 and the growth [3] is reported as 1.01. For the same molecule, the growth [4] was 0.967, the “fold change of Histamine concentration” value [5] was 0.979 (inactive) and the “fold change of Tryptamine concentration” value [6] was 0.96 (inactive). For the same molecule, the “fold change of Tryptamine concentration” value [7] was 0.829 (inactive), the “fold change of Putrescine concentration” value (Escherichia coli IAI1 [8]) was 1.05 (inactive) and the “fold change of Putrescine concentration” value [9] was 1.02 (inactive). For the same molecule, the “fold change of Cadaverine concentration” value (Escherichia coli IAI1 [10]) was 1.01 (inactive), the “fold change of Cadaverine concentration” value [11] was 1 (inactive) and the “fold change of 2-Phenylethylamine concentration” value [12] was 0.894 (inactive).

O=C1CCc2ccc(OCCCCN3CCN(c4cccc(Cl)c4Cl)CC3)cc2N1 [Aripiprazole] (20 µM) was tested, and the growth [1] was 1.06, the growth (Escherichia coli IAI1 [2]) was 1.03 and the growth [3] was 0.979. The growth [4] was 1.07, the “fold change of Histamine concentration” value [5] was 1.16 (inactive) and the “fold change of Tryptamine concentration” value [6] was 0.955 (inactive). For the same molecule, the “fold change of Tryptamine concentration” value [7] was 0.781 (active), the “fold change of Putrescine concentration” value (Escherichia coli IAI1 [8]) was 1.03 (inactive) and the “fold change of Putrescine concentration” value [9] was 1.01 (inactive). For the same molecule, the “fold change of Cadaverine concentration” value (Escherichia coli IAI1 [10]) was 1.11 (inactive), the “fold change of Cadaverine concentration” value [11] was 0.976 (inactive) and the “fold change of 2-Phenylethylamine concentration” value [12] was 0.811 (inactive).
